Experimental data: PubChem BioAssay AID1159580 (chemical genetic matrix, 2015)
Several values for one entry are separate records, joined by “and”; a condition that tells them apart may be missing. Identical values can stand only once. Among all 5,500 compounds or so, about 2,000 (36%) were called active. Another 18% or so got no clear call; they are omitted. No stated cut-off is given here; in the data, active means normalized growth mostly below about 0.91 (no sharp cut-off); inconclusive means no clear call, values can overlap the other calls; inactive means mostly above about 0.92. Some of the results follow.

Assay: chemical genetic growth profiling, strain panel (AID 1159580);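 further: tested at 20 µM; growth read once vehicle control cultures reached saturation at 30 °C; 1 = growth at the plate median or of vehicle wells; lower values mean less growth of the strain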
Settings: growth OD

Measured: normalized growth

O=[N+]([O-])c1cc(O)c(O)c([N+](=O)[O-])c1
inactive: S. cerevisiae deletion strains, locus YJL187C, strain SWE1 (second series), hits give low values 1.02 | S. cerevisiae deletion strains, locus YJL187C, strain SWE1, hits give low values 1.01 | S. cerevisiae deletion strains, locus YJR075W, strain HOC1, hits give low values 1.05 | S. cerevisiae deletion strains, locus YKL009W, strain mrt4, hits give low values 1.01 | S. cerevisiae deletion strains, locus YKL068W, hits give low values 0.974 | S. cerevisiae deletion strains, locus YKL085W, strain MDH1 (second series), hits give low values 0.97 | S. cerevisiae deletion strains, locus YKL085W, strain MDH1, hits give low values 0.97 | S. cerevisiae deletion strains, locus YKL160W, strain elf1, hits give low values 1 | S. cerevisiae deletion strains, locus YKR001C, strain vps1, hits give low values 1 | S. cerevisiae deletion strains, locus YKR026C, strain gcn3, hits give low values 1.01 | S. cerevisiae deletion strains, locus YKR091W, strain srl3, hits give low values 1.01 | S. cerevisiae deletion strains, locus YLL001W, strain dnm1, hits give low values 1.01 | S. cerevisiae deletion strains, locus YLL026W, hits give low values 0.999 | S. cerevisiae deletion strains, locus YLL041C, strain sdh2, hits give low values 1.01 | S. cerevisiae deletion strains, locus YLR027C, strain aat2, hits give low values 1.02 | S. cerevisiae deletion strains, locus YLR039C, strain RIC1, hits give low values 0.958 | S. cerevisiae deletion strains, locus YLR058C, strain SHM2, hits give low values 1.01 | S. cerevisiae deletion strains, locus YLR102C, strain apc9, hits give low values 0.98 | S. cerevisiae deletion strains, locus YLR221C, strain rsa3, hits give low values 1.06 | S. cerevisiae deletion strains, locus YLR258W, strain gsy2, hits give low values 1.06 | S. cerevisiae deletion strains, locus YLR262C, strain YPT6 (second series), hits give low values 0.996 | S. cerevisiae deletion strains, locus YLR262C, strain YPT6, hits give low values 0.959 | S. cerevisiae deletion strains, locus YLR268W, strain sec22, hits give low values 0.972 | S. cerevisiae deletion strains, locus YLR320W, strain mms22, hits give low values 1.06 | S. cerevisiae deletion strains, locus YLR330W, strain CHS5, hits give low values 1.01 | S. cerevisiae deletion strains, locus YLR342W, strain FKS1 (second series), hits give low values 0.951 | S. cerevisiae deletion strains, locus YLR342W, strain FKS1, hits give low values 1.01 | S. cerevisiae deletion strains, locus YLR357W, strain rsc2, hits give low values 1.03 | S. cerevisiae deletion strains, locus YLR370C, strain arc18, hits give low values 1.01 | S. cerevisiae deletion strains, locus YLR371W, strain rom2, hits give low values 0.979 | S. cerevisiae deletion strains, locus YLR384C, strain iki3, hits give low values 1.01 | S. cerevisiae deletion strains, locus YLR418C, strain cdc73, hits give low values 0.908 | S. cerevisiae deletion strains, locus YML016C, strain PPZ1, hits give low values 1.01 | S. cerevisiae deletion strains, locus YML032C, strain rad52, hits give low values 1.01 | S. cerevisiae deletion strains, locus YML120C, strain ndi1, hits give low values 1.03 | S. cerevisiae deletion strains, locus YML124C, strain tub3, hits give low values 0.973 | S. cerevisiae deletion strains, locus YMR058W, strain fet3, hits give low values 1.04 | S. cerevisiae deletion strains, locus YMR078C, strain ctf18, hits give low values 0.985 | S. cerevisiae deletion strains, locus YMR125W, strain sto1, hits give low values 1.01 | S. cerevisiae deletion strains, locus YMR129W, hits give low values 1.01 | S. cerevisiae deletion strains, locus YMR205C, strain PFK2, hits give low values 1.01 | S. cerevisiae deletion strains, locus YMR223W, strain ubp8, hits give low values 0.971 | S. cerevisiae deletion strains, locus YMR231W, strain pep5, hits give low values 1.02 | S. cerevisiae deletion strains, locus YMR263W, strain SAP30, hits give low values 1.02 | S. cerevisiae deletion strains, locus YMR307W, strain GAS1, hits give low values 0.97 and 1.01 | S. cerevisiae deletion strains, locus YNL067W, strain RPL9B, hits give low values 1.02 | S. cerevisiae deletion strains, locus YNL071W, strain lat1, hits give low values 1.02 | S. cerevisiae deletion strains, locus YNL153C, strain GIM3, hits give low values 1.04 and 0.971 | S. cerevisiae deletion strains, locus YNL175C, strain NOP13, hits give low values 0.976 | S. cerevisiae deletion strains, locus YNL197C, strain WHI3, hits give low values 0.95 | S. cerevisiae deletion strains, locus YNL209W, strain ssb2, hits give low values 1.02 | S. cerevisiae deletion strains, locus YNL224C, strain SQS1, hits give low values 0.977 | S. cerevisiae deletion strains, locus YNL233W, strain BNI4, hits give low values 1 | S. cerevisiae deletion strains, locus YNL248C, strain rpa49, hits give low values 0.983 | S. cerevisiae deletion strains, locus YNL250W, strain rad50, hits give low values 0.955 | S. cerevisiae deletion strains, locus YNL271C, strain bni1, hits give low values 0.978 | S. cerevisiae deletion strains, locus YNL298W, strain CLA4, hits give low values 0.994 | S. cerevisiae deletion strains, locus YNL307C, strain MCK1, hits give low values 0.989 | S. cerevisiae deletion strains, locus YNL322C, strain KRE1 (second series), hits give low values 1.02 | S. cerevisiae deletion strains, locus YNL322C, strain KRE1, hits give low values 1 and 1.01 | S. cerevisiae deletion strains, locus YNR049C, strain mso1, hits give low values 1 | S. cerevisiae deletion strains, locus YNR052C, strain pop2, hits give low values 0.996 | S. cerevisiae deletion strains, locus YOL012C, strain htz1 1.22 | S. cerevisiae deletion strains, locus YOL147C, strain pex11, hits give low values 0.981 | S. cerevisiae deletion strains, locus YOR001W, strain rrp6, hits give low values 1.01 | S. cerevisiae deletion strains, locus YOR061W, strain CKA2, hits give low values 1.01 | S. cerevisiae deletion strains, locus YOR069W, strain VPS5, hits give low values 1 | S. cerevisiae deletion strains, locus YOR070C, strain gyp1, hits give low values 1.03 | S. cerevisiae deletion strains, locus YOR080W, strain dia2, hits give low values 1.02 | S. cerevisiae deletion strains, locus YOR083W, strain WHI5 (second series), hits give low values 0.992 | S. cerevisiae deletion strains, locus YOR083W, strain WHI5, hits give low values 1.01 | S. cerevisiae deletion strains, locus YOR106W, strain vam3, hits give low values 0.983 | S. cerevisiae deletion strains, locus YOR136W, strain idh2, hits give low values 0.981 | S. cerevisiae deletion strains, locus YOR144C, strain elg1, hits give low values 0.979 | S. cerevisiae deletion strains, locus YOR184W, strain ser1, hits give low values 0.985 | S. cerevisiae deletion strains, locus YOR265W, strain rbl2, hits give low values 1.02 | S. cerevisiae deletion strains, locus YOR270C, strain vph1, hits give low values 0.989 | S. cerevisiae deletion strains, locus YOR290C, strain snf2, hits give low values 1.02 | S. cerevisiae deletion strains, locus YOR316C, strain cot1, hits give low values 0.983 | S. cerevisiae deletion strains, locus YPL051W, strain arl3, hits give low values 1.04 | S. cerevisiae deletion strains, locus YPL055C, strain LGE1, hits give low values 1.01 and 1.06 | S. cerevisiae deletion strains, locus YPL078C, strain atp4, hits give low values 0.992 | S. cerevisiae deletion strains, locus YPL106C, strain sse1, hits give low values 1.07 | S. cerevisiae deletion strains, locus YPL240C, strain hsp82, hits give low values 0.995 | S. cerevisiae deletion strains, locus YPR119W, strain clb2, hits give low values 0.972 | S. cerevisiae deletion strains, locus YPR141C, strain kar3, hits give low values 0.954 | S. cerevisiae deletion strains, locus YPR163C, strain tif3, hits give low values 0.985 | S. cerevisiae deletion strains, locus YPR167C, strain met16, hits give low values 0.971 | S. cerevisiae deletion strains, strain wtn01, hits give low values 0.984 | S. cerevisiae strains, strain wild type, hits give low values 1.01
